Measurements: PubChem BioAssay (NCATS)
Results filed as inconclusive are left out. Activity calls are given as the source filed them. Unless noted, calls come from the whole dose curve; as a rule, active = well fitted inhibition curve with a large enough effect; inconclusive = small, poorly fitted or top-dose-only effect; inactive = flat fitted curve, though single readings scatter.

Legend:
[1] = S16 Schwann cell PMP22 intronic element beta-lactamase assay (AID 624044; calls by dose curve; note: nearly all actives have a fitted effect of over 15% in size); conditions: S16 rat Schwann cells, PMP22 element beta-lactamase FRET, 24 h; ratio activity, negative = inhibition: at 38.3 µM (top of the series)
Method in brief: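 Beta-lactamase reporter under a PMP22 intronic regulatory element in stable S16 rat Schwann cells; 24 h compound exposure. 460 nm blue signal normalized between DMSO (0%) and potassium clavulanate, with 535 nm FRET tracking viability; curves classed by r2 and response.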

3D7 = assay: qHTS profiling for inhibitors of Plasmodium falciparum proliferation (AID 504749); note: nearly all actives have a fitted effect of over 60% in size; conditions: P. falciparum in erythrocytes, SYBR Green DNA, 72 h; series mostly up to 28.7 µM
Method in brief: (§1)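 Fluorescence of SYBR Green-bound parasite DNA, read at 485/535 nm, served as the growth measure. Infected erythrocytes were cultured with compound 72 h; artemisinin (0.29 uM) and DMSO wells defined the normalization range.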

CP185 = assay: as above; conditions: P. falciparum in erythrocytes, SYBR Green DNA, 72 h; series mostly up to 28.7 µM
Method in brief: as §1

CP203 = assay: as above; conditions: P. falciparum in erythrocytes, SYBR Green DNA, 72 h; series mostly up to 28.7 µM
Method in brief: as §1

CP211 = assay: as above; conditions: P. falciparum in erythrocytes, SYBR Green DNA, 72 h; series mostly up to 28.7 µM
Method in brief: as §1

CP217 = assay: as above; conditions: P. falciparum in erythrocytes, SYBR Green DNA, 72 h; series mostly up to 28.7 µM
Method in brief: as §1

CP250 = assay: as above; conditions: P. falciparum in erythrocytes, SYBR Green DNA, 72 h; series mostly up to 28.7 µM
Method in brief: as §1

CP252 = assay: as above; conditions: P. falciparum in erythrocytes, SYBR Green DNA, 72 h; series mostly up to 28.7 µM
Method in brief: as §1

CP256 = assay: as above; conditions: P. falciparum in erythrocytes, SYBR Green DNA, 72 h; series mostly up to 28.7 µM
Method in brief: as §1

CP262 = assay: as above; conditions: P. falciparum in erythrocytes, SYBR Green DNA, 72 h; series mostly up to 28.7 µM
Method in brief: as §1

CP265 = assay: as above; conditions: P. falciparum in erythrocytes, SYBR Green DNA, 72 h; series mostly up to 28.7 µM
Method in brief: as §1

CP291 = assay: as above; conditions: P. falciparum in erythrocytes, SYBR Green DNA, 72 h; series mostly up to 28.7 µM
Method in brief: as §1

CP305 = assay: as above; conditions: P. falciparum in erythrocytes, SYBR Green DNA, 72 h; series mostly up to 28.7 µM
Method in brief: as §1

CP315 = assay: as above; conditions: P. falciparum in erythrocytes, SYBR Green DNA, 72 h; series mostly up to 28.7 µM
Method in brief: as §1

CP335 = assay: as above; conditions: P. falciparum in erythrocytes, SYBR Green DNA, 72 h; series mostly up to 28.7 µM
Method in brief: as §1

DIV30 = assay: as above; conditions: P. falciparum in erythrocytes, SYBR Green DNA, 72 h; series mostly up to 28.7 µM
Method in brief: as §1

ECU = assay: as above; conditions: P. falciparum in erythrocytes, SYBR Green DNA, 72 h; series mostly up to 28.7 µM
Method in brief: as §1

HB3 = assay: as above; conditions: P. falciparum in erythrocytes, SYBR Green DNA, 72 h; series mostly up to 28.7 µM
Method in brief: as §1

N140 = assay: as above; conditions: P. falciparum in erythrocytes, SYBR Green DNA, 72 h; series mostly up to 28.7 µM
Method in brief: as §1

TAB113 = assay: as above; conditions: P. falciparum in erythrocytes, SYBR Green DNA, 72 h; series mostly up to 28.7 µM
Method in brief: as §1

Measured: Potency
Potency is the fitted concentration of half-maximal effect.

C#CCN1CC(=O)N(COC(=O)[C@@H]2[C@@H](C=C(C)C)C2(C)C)C1=O
inactive: all assays above

CC1OC(O[C@H]2C[C@@H](O)[C@]3(CO)[C@@H]4C(CC[C@]3(O)C2)[C@@]2(O)CC[C@H](C3=CC(=O)OC3)[C@@]2(C)C[C@H]4O)C(O)C(O)C1O (some centres undefined)
inactive: all assays above

CCCN1CCCC2Cc3nc(N)ncc3CC21 (centres undefined)
inactive: all assays above

CC(=O)[C@H]1CC[C@H]2C3CC[C@H]4C[C@H](O)CC[C@]4(C)C3CC[C@]12C (some centres undefined)
inactive: all assays above

CC(=O)Oc1ccc2c3c1OC1[C@@H](OC(C)=O)C=C[C@H]4[C@H](C2)N(C)CC[C@]314 (some centres undefined)
inactive: all assays above

CCOC(=O)/C=C(C)/C=C/CC(C)CCCC(C)C (centres undefined)
inactive: all assays above

CCCCCCC(=O)O[C@H]1CC[C@H]2[C@@H]3CCC4CC(=O)C=C(C)[C@]4(C)[C@H]3CC[C@]12C (some centres undefined)
active: 3D7 11.2 µM | CP335 8.49 µM | HB3 11.2 µM
inactive: all other assays above

CC(Cc1ccccc1)N(C)C (centres undefined)
not listed: CP262
inactive: all other assays above

CC1(C)[C@@H](C=C(Cl)Cl)[C@@H]1C(=O)OCc1c(F)c(F)cc(F)c1F
inactive: all assays above

C=CC[N+]1(C)CCC23c4c5ccc(O)c4O[C@H]2C(=O)CC[C@@]3(O)C1C5 (some centres undefined)
inactive: all assays above

COc1ccc2c3c1O[C@H]1[C@@H](O)C=C[C@H]4C(C2)NCCC341 (some centres undefined)
inactive: all assays above

C[C@]12CC[C@H]3[C@@H](CC[C@@]45O[C@@H]4C(=O)C(C#N)C[C@]35C)[C@@H]1CC[C@@H]2O (some centres undefined)
inactive: [1] | 3D7 | CP203 | CP211 | CP262 | CP291 | CP305 | CP315 | CP335 | DIV30 | HB3

CC(C)CCC(=O)OC1CCC2C3CCC4=CC(=O)CC[C@]4(C)C3CC[C@]12C (some centres undefined)
inactive: CP203 | CP211 | CP262 | CP305 | CP315 | DIV30
active: CP185 10 µM | CP250 10 µM | CP256 7.94 µM | CP265 7.94 µM | ECU 10 µM | TAB113 7.08 µM

CN(C)C1C(=O)C(C(N)=O)C(=O)C2(O)C(=O)C3C(=O)c4c(O)cccc4C(C)(O)C3C(O)C12 (centres undefined)
active: CP335 6.01 µM
not listed: 3D7 | CP291 | CP315 | DIV30 | HB3
inactive: all other assays above

C#CC1(O)C=CC2C3CCC4=CC(=O)CCC4C3CCC21CC (centres undefined)
active: CP291 15.1 µM | HB3 10 µM
inactive: [1] | CP217 | CP252 | ECU | N140

CC1CC[C@@]2(NC1)OC1CC3C4CC[C@@H]5CC(O)CC[C@@]5(C)C4CC[C@]3(C)C1C2C (some centres undefined)
active: ECU 12.6 µM
not listed: CP217 | CP256 | CP265 | CP335 | DIV30 | HB3 | N140
inactive: all other assays above

CC(C)=CC1C(C(=O)OCc2coc(Cc3ccccc3)c2)C1(C)C (centres undefined)
not listed: [1] | CP256 | CP265 | TAB113
inactive: all other assays above

CN(C)[C@@H](Cc1ccccc1)c1ccccc1
inactive: all assays above

C=C1CC2C(CC[C@]3(C)C(=O)CCC23)[C@]2(C)C=CC(=O)C=C12 (some centres undefined)
not listed: [1] | CP335
inactive: all other assays above

NC(Cc1ccc(Oc2cc(I)c(O)c(I)c2)c(I)c1)C(=O)O (centres undefined)
not listed: N140
inactive: all other assays above

COC(=O)C1C(OC(=O)c2ccccc2)CC2CCC1N2C (centres undefined)
inactive: all assays above

O=C1CC2OCC=C3CN4CCC56c7ccccc7N1C5[C@H]2[C@H]3C[C@H]46 (some centres undefined) (tested in a mixture with another compound)
not listed: 3D7 | CP203 | CP262 | CP305 | DIV30 | ECU | HB3
inactive: all other assays above

O=C1CC2OCC=C3CN4CC[C@]56c7ccccc7N1C5C2[C@H]3C[C@H]46 (some centres undefined)
inactive: [1] | 3D7 | HB3
active: CP256 8.91 µM | CP335 5.36 µM

CCC(=O)OC1(c2ccccc2)CCN(C)CC1C (centres undefined)
inactive: [1] | 3D7 | CP211 | CP262 | CP315 | DIV30 | ECU | HB3

CC(CO)NC(=O)C1C=C2c3cccc4[nH]cc(c34)CC2N(C)C1 (centres undefined)
inactive: all assays above

CCN(CC)C(=O)N[C@@H]1C=C2c3cccc4[nH]cc(c34)C[C@H]2N(C)C1
inactive: [1] | CP203 | CP315
active: CP265 10 µM | DIV30 8.49 µM | N140 12.6 µM | TAB113 7.94 µM

C[C@@H](N)[C@@H](O)c1ccc(O)c(O)c1
inactive: all assays above

CC(=O)O[C@H]1C[C@H](O[C@H]2[C@@H](O)CC(O[C@H]3[C@@H](O)C[C@H](O[C@H]4CC[C@@]5(C)[C@H](CC[C@@H]6[C@@H]5CC[C@]5(C)[C@@H](C7=CC(=O)OC7)CC[C@]65O)C4)O[C@@H]3C)O[C@@H]2C)O[C@H](C)[C@H]1O[C@@H]1O[C@H](CO)[C@@H](O)[C@H](O)[C@H]1O (some centres undefined)
not listed: 3D7 | CP203
inactive: all other assays above

CC(C)=O
inactive: [1]

CC[C@]1([C@H]2O[C@@H]([C@@H]3O[C@](O)(CO)[C@@H](C)C[C@H]3C)C[C@H]2C)CC[C@@H]([C@]2(C)CC[C@@]3(C[C@@H](O)[C@@H](C)[C@@H]([C@H](C)[C@H](OC)[C@H](C)C(=O)O)O3)O2)O1
active: [1] 0.562 µM

CNC1=CN(O)C(c2ccccc2)=c2cc(Cl)ccc2=N1
inactive: [1]
